Molecules are shown by their SMILES. Calls of active or inactive are those of the source. Rule for the calls: active = hit-call score of the fitted dose curve at least 0.9, where 1 is the maximum; inactive = score below 0.9.

Experiment [1] in a line: CCTE_Padilla_ZF_Score.Craniofacial: CCTE's 144 Hour Post-fertilization zebrafish Assay Score for Craniofacial Malformation, Padilla Lab (AID 2284405). In outline: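 Craniofacial defects were scored at 6 dpf by two blinded observers using stereomicroscopy. Exposure of wild-type embryos began at 6–8 hpf in sealed wells of 10% Hanks' solution at 26C, with chemical removed by rinsing at 5 dpf.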

A short description of experiment [2]: CCTE_Padilla_ZF_Score.Spine: CCTE's 144 Hour Post-fertilization zebrafish Assay Score for Spine Malformation, Padilla Lab (AID 2284407). In outline: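 Spine malformation scored at 6 dpf by two independent blinded observers under stereomicroscope, after static sealed exposure from 6–8 hpf at 26C in Hanks' solution with rinse on 5 dpf. Positive-direction fit against DMSO control.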

Experiment [3] is described as follows: CCTE_Padilla_ZF_Score.Swim_bladder: CCTE's 144 Hour Post-fertilization zebrafish Assay Score for Swim Bladder Malformation, Padilla Lab (AID 2284408). In outline:
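Swim bladder inflation scored at 6 dpf by two blinded observers under a stereo microscope. Exposure ran from 6–8 hpf in sealed wells of 10% Hanks' at 26C, with rinsing at 5 dpf; DMSO served as baseline.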

The nature of experiment [4]: CCTE_Padilla_ZF_Score.Position: CCTE's 144 Hour Post-fertilization zebrafish Assay Score for Position, Padilla Lab (AID 2284409). In outline:
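Wild-type zebrafish embryos (with chorions) exposed singly from 6–8 hpf in sealed wells of Hanks' solution at 26C, rinsed at 5 dpf. At 6 dpf, blinded assessors scored abnormal water-column position by brightfield stereomicroscopy, relative to DMSO.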

Experiment [5] in a line: CCTE_Padilla_ZF_Score.Living: CCTE's 144 Hour Post-fertilization zebrafish Assay Score for Viability, Padilla Lab (AID 2284410).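 Note: larval death at 6 dpf judged by absent heartbeat or coagulation.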 In outline:
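Mortality at 6 dpf, judged as absent heartbeat or coagulation by two blinded observers, after sealed static exposure beginning at 6–8 hpf at 26C. Larvae were rinsed free of chemical at 5 dpf, and activity was fitted relative to DMSO.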

Experiment [6] is described as follows: Tanguay_ZF_120hpf_MORT: Oregon State University Tanguay Lab 120 Hour Post-fertilization zebrafish Assay for Mortality (AID 2284399). In outline:
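Mortality, recorded present/absent via brightfield imaging at 24 and 120 hpf, in 5D zebrafish embryos exposed statically from 6 hpf after pronase chorion removal. Exposure at 28C, 0.64% DMSO vehicle, DMSO baseline.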

A short description of experiment [7]: Tanguay_ZF_120hpf_EDEM: Oregon State University Tanguay Lab 120 Hour Post-fertilization zebrafish Assay for Edema Malformation (AID 2284400). In outline:
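Edema recorded as a binary endpoint under brightfield at 120 hpf, excluding embryos that died. Exposure was static, sealed, 28C, from 6 hpf in dechorionated wild-type larvae, final DMSO 0.64%, DMSO as baseline.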

Experiment [8] is described as follows: Tanguay_ZF_120hpf_BRN: Oregon State University Tanguay Lab 120 Hour Post-fertilization zebrafish Assay for Brain Region Malformation (AID 2284402). In outline: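 Binary brightfield scoring of brain malformation at 120 hpf in 5D wild-type larvae, chorion removed with pronase at 4 hpf. Static exposure began at 6 hpf, 28C, sealed plates, DMSO 0.64% (vol/vol) as vehicle baseline.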

The nature of experiment [9]: Tanguay_ZF_120hpf_TCHR: Oregon State University Tanguay Lab 120 Hour Post-fertilization zebrafish Assay for Touch Responsive (AID 2284403). In outline:
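Binary touch-response calls are made at 120 hpf in 5D wild-type zebrafish larvae. These larvae were dechorionated with pronase and exposed singly from 6 hpf in sealed, dark plates at 28 °C with 0.64% DMSO final; dead embryos are excluded.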

Experiment [10] can be described thus: Tanguay_ZF_120hpf_ANY: Oregon State University Tanguay Lab 120 Hour Post-fertilization zebrafish Assay for Any Mortality and Malformation (AID 2284404). In outline: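 Dechorionated Tropical 5D wild-type embryos, one per well from 6 hpf, static exposure in sealed, dark plates at 28C until 120 hpf, 0.64% DMSO final. Brightfield scoring of mortality and malformations as binary presence/absence, pooling 13 morphology endpoints.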

Take `FC(F)(F)N1C(F)(F)C(F)(F)OC(F)(F)C1(F)F`: the outcome in [1], in [2], in experiment [3], in [4] and in experiment [5] was inactive.

On to `O=CC(F)(F)C(F)(F)C(F)(F)C(F)F`, for which the outcome in experiment [1], in experiment [2], in experiment [3], in experiment [4] and in experiment [5] was inactive.

Regarding `FC(F)=C(F)C(F)(F)C(F)(F)C(F)(F)C(F)F`, the compound was called inactive in experiment [1], in experiment [2], in experiment [3], in [4] and in experiment [5].

Turning to `O=CC(F)(F)C(F)(F)C(F)(F)F`, the compound was called inactive in [1], in experiment [2], in experiment [3], in experiment [4] and in [5].

Turning to `O=C1OC(=O)C(F)(F)C1(F)F`, the result in [1], in [2], in [3], in [4] and in experiment [5] was inactive.

In general, AC50 refers to the midpoint of the concentration-response curve, whichever way the signal moves. On to `O=P(O)(O)CCC(F)(F)C(F)(F)C(F)(F)C(F)(F)C(F)(F)C(F)(F)F`, for which the call in [6], in experiment [7], in experiment [8], in experiment [9], in experiment [10] and in experiment [1] was inactive. Besides, the compound was called inactive in [2], in experiment [3] and in experiment [4]. Moreover, the AC50 in experiment [5] was 32.1 µM (active).

Regarding `OCC(F)(F)C(F)(F)C(F)(F)C(F)(F)C(F)(F)C(F)(F)C(F)(F)C(F)(F)C(F)(F)C(F)(F)C(F)(F)F`, the call in [6], in experiment [7], in experiment [8], in [9], in experiment [10] and in experiment [1] was inactive. Besides, the result in [2], in experiment [3], in [4] and in experiment [5] was inactive.

As for `O=C(CC(=O)C(F)(F)C(F)(F)C(F)(F)F)c1cccs1`, the result in experiment [6], in experiment [8], in [9], in experiment [1], in [2] and in [4] was inactive. Besides, the AC50 in [7] was 65.8 µM (active); in [10], 67.7 µM (active); in [3], 2.41 µM (active); in experiment [5], 7.34 µM (active).

For `O=C(O)CCC(F)(F)C(F)(F)C(F)(F)C(F)(F)C(F)(F)F`, the compound was called inactive in [6], in [7], in experiment [8], in experiment [9], in [10] and in experiment [1]. For the same compound, the outcome in experiment [2] was inactive. For the same compound, the AC50 in experiment [3] was 10.9 µM (active); in experiment [4], 10.7 µM (active); in experiment [5], 28.3 µM (active).

`O=C(F)C(F)(F)C(F)(F)C(F)(F)C(=O)F`: the outcome in experiment [1], in experiment [2], in [3], in [4] and in experiment [5] was inactive.

As for `FC(OC(F)(F)C(F)(F)C(F)(F)F)C(F)(F)F` (stereo not given), the compound was called inactive in experiment [1], in experiment [2], in [3], in experiment [4] and in experiment [5].

Consider `FCOC(C(F)(F)F)C(F)(F)F`, for which the call in experiment [1], in [2], in experiment [3], in [4] and in [5] was inactive.

Take `O=C(OC(=O)C(F)(F)C(F)(F)F)C(F)(F)C(F)(F)F`: the compound was classed as inactive in [1], in [2], in [3], in [4] and in experiment [5].

With `FC(F)(F)C1(F)C(F)(F)C(F)(F)C(F)(F)C1(F)F`, the outcome in experiment [1], in experiment [2], in [3], in [4] and in [5] was inactive.

Regarding `FC1(F)C=CC(F)(F)C1(F)F`, the result in [1], in experiment [2], in experiment [3], in experiment [4] and in experiment [5] was inactive.

Take `C=CC(=O)OCCC(F)(F)C(F)(F)C(F)(F)C(F)(F)C(F)(F)C(F)(F)C(F)(F)C(F)(F)F`: the outcome in [6], in experiment [7], in experiment [8], in experiment [9], in experiment [10] and in experiment [1] was inactive. Moreover, the outcome in experiment [2], in experiment [3], in experiment [4] and in experiment [5] was inactive.

Take `O=C(O)CCC(F)(F)C(F)(F)C(F)(F)C(F)(F)C(F)(F)C(F)(F)F`: the compound was called inactive in experiment [1], in [2] and in experiment [4]. Moreover, the AC50 in experiment [3] was 10.4 µM (active); in experiment [5], 22.2 µM (active).

As for `CN(CCO)S(=O)(=O)C(F)(F)C(F)(F)C(F)(F)C(F)(F)C(F)(F)C(F)(F)C(F)(F)C(F)(F)F`, the compound was called inactive in [6], in experiment [8], in experiment [1], in experiment [2], in [3] and in experiment [4]. The AC50 in [7] was 29.6 µM (active); in experiment [9], 29.6 µM (active); in experiment [10] it was 28.9 µM (active); in experiment [5], 10.7 µM (active).

For the compound `O=C(O)C(F)(F)OC(F)(F)C(F)(F)OC(F)(F)C(F)(F)OC(F)(F)C(F)(F)C(F)(F)C(F)(F)F`, the AC50 in [6] is 51.1 µM (active); in experiment [10] it was 34.4 µM (active); in experiment [3], 3.2 µM (active); in experiment [4] it was 8.31 µM (active); in experiment [5] it was 8.88 µM (active). The compound was classed as inactive in [7], in experiment [8], in [9], in [1] and in experiment [2].

Turning to `FC(F)(F)C1(F)C(F)(F)C(F)(F)C(F)(F)C(F)(C(F)(F)F)C1(F)F` (stereo not given), the call in experiment [1], in [2], in [3], in experiment [4] and in experiment [5] was inactive.

Turning to `NC(C(F)(F)F)C(F)(F)F`, the compound was called inactive in experiment [1], in experiment [2], in experiment [3], in experiment [4] and in experiment [5].

With `C=CC(F)(F)C(F)(F)C(F)(F)C(F)(F)F`, the compound was classed as inactive in [1], in experiment [2], in [3], in experiment [4] and in experiment [5].

On to `O=P(O)(O)CCC(F)(F)C(F)(F)C(F)(F)C(F)(F)C(F)(F)C(F)(F)C(F)(F)C(F)(F)F`, for which the compound was called inactive in [6], in [7], in experiment [8], in experiment [9], in [10] and in experiment [1]. The compound was classed as inactive in [2]. The AC50 in experiment [3] is 10 µM (active); in experiment [4], 65.2 µM (active); in experiment [5], 11.8 µM (active).

With `COC(=O)C(F)(F)C(F)(F)C(F)(F)C(F)(F)C(F)(F)F`, the compound was classed as inactive in experiment [1], in experiment [2], in experiment [3], in experiment [4] and in [5].

The values above are taken from PubChem BioAssay (EPA / NIEHS).
